Bioassay records from PubChem BioAssay.
SKOV3 invasion – Primary qHTS assay for Inhibitors of ovarian cancer metastasis using an organotypic tumor microenvironment (TME) model; SKOV3ip1-GFP adhesion/invasion on 3D omental model, fluorescence; Potency, µM (series often up to 45.8 µM), for inactives: at the highest dose activity change, negative = inhibition, hits mostly inhibitors; 0.1% of 46,000 active; AID 1963576, 2024;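 also: plate controls were DMSO wells for no effect and tomatine positive control wells for full effect; nearly all actives have a fitted effect of over 65% in size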
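Primary human omental fibroblast/mesothelial 3D culture pre-formed 48 h. SKOV3ip1-GFP cells added with compounds (0.36-46 umol/L), incubated 2 h RT/16 h 37 C, fixed; GFP cells quantified at 488/509 nm.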
p53null 32C kill – qHTS Screen for Compounds that Selectively Target Cancer Cells with p53 Mutations: Cytotoxicity of p53 Null Cells at the Permissive Temperature. H1299-neo p53 null cells, ATP luminescence, 24 h, 32C. Potency, µM (top dose mostly 46.1 µM), inactives show at the top dose activity change, negative = cytotoxicity, most hits filed as cytotoxic. 0.62% of 55,000 active. AID 903, 2007;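 also: 0% = DMSO only and -100% = full killing by 100 µM tamoxifen; nearly all actives have a fitted effect of over 55% in size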
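Cytotoxicity: H1299-neo (no p53), 32C, 24 h treatment. Concentrations up to 46 uM. Readout cellular ATP, luminescence. Normalization to DMSO basal and tamoxifen 100 uM maximal kill.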
S16 F2sN tox – Cell viability qHTS assay in S16 Pmp22-F2sN cells; S16 Pmp22-F2sN Schwann cells viability, CellTiter-Glo, 24 h; Potency, µM (highest dose often 57.5 µM), for the others: at the top dose activity change, negative = cytotoxicity, hits mostly cytotoxic; 0.48% of 43,000 active; also: nearly all actives have a fitted effect of over 65% in size
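Rat S16 Schwann reporter line, 24 h treatment with library compounds delivered at 23 nL per well. Cell viability by CellTiter-Glo luminescence.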
pS6 MEF inh – Acumen qHTS Assay for Inhibitors of the mTORC1 Signaling Pathway in MEF (Tsc2-/-, p53-/-) Cells: Sytravon. AID 493208, 2011. Tsc2-/- p53-/- MEF, phospho-rpS6 immunofluorescence/PI, 24 h. 0.78% of 44,000 active. Potency, µM (top dose mostly 38.3 µM), without a hit: at the top dose activity change, negative = inhibition, most hits filed as inhibitors;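 also: plate controls were DMSO for no effect and rapamycin for full effect; nearly all actives have a fitted effect of over 50% in size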
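Tsc2-/-, p53-/- MEFs (empty-vector stable line) in DMEM + 10% FBS were treated with compounds 24 h at 37 degree Celsius, fixed, and immunostained for phospho-rpS6 (Alexa-488) with propidium iodide counterstain. Laser-scanning cytometry gave % positive cells, normalized against 7.5 nM rapamycin and DMSO.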
PMP22 txn prim – Cell-based coincidence reporter assay to measure PMP22 gene transcription in S16 Pmp22-F2sN cells - Primary screen; S16 Pmp22-F2sN Schwann cells (luciferase reporters placed in the Pmp22 gene), FLuc/NLuc coincidence luminescence, 24 h; Potency, µM (highest dose often 57.5 µM), without a hit: at the highest dose activity change, negative = inhibition, most hits filed as inhibitors; 2% of 43,000 active; AID 1508649, 2021; active = clear falling dose curves in both reporters; inconclusive = both reporters move, but less clearly or upward; inactive = either reporter flat; the % is the NLuc reporter signal
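Luminescent read-out of sequential FLuc and NLuc signals from a reporter embedded in the Pmp22 3' UTR of S16 Schwann cells, taken after 24 h compound exposure at 37C; compounds reducing both signals score as inhibitors of expression.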
p53null 39C tox – qHTS Screen for Compounds that Selectively Target Cancer Cells with p53 Mutations: Cytotoxicity of p53 Null Cells at the Nonpermissive Temperature; Potency, µM (top dose mostly 46.1 µM), without a hit: at the top dose activity, negative = cell killing, usual class: cytotoxic; 0.97% of 55,000 active; H1299 p53-null (neo) cells, 39C, ATPlite viability, 24 h;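 also: 0% = DMSO only and -100% = full killing by 100 µM tamoxifen; nearly all actives have a fitted effect of over 50% in size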
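Cells seeded at 600/well, 37C overnight. Compound added (up to 46 uM), plates shifted to 39C for 24 hr. ATPlite added, luminescence read after 20 min at room temperature.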
Starred values were filed as active, the others as inactive; i = inactive; u = inconclusive; x = not tested or not shown. Compounds with a hit are over-represented: about 3.1% of the library has one in this group of screens. Unless noted, calls follow the shape of the dose curve; as a rule, active = well fitted curve in the direction sought with a large enough effect; inconclusive = small, poorly fitted or top-dose-only effect, or another doubt; inactive = no such curve, though single readings can be large; an effect the other way counts as inactive or inconclusive. Unless noted, % is scaled to controls: 0 for no effect and ±100 for the full control effect; potency is read from the fitted curve at half-maximal effect.

SMILES | SKOV3 invasion | p53null 32C kill | S16 F2sN tox | pS6 MEF inh | PMP22 txn prim | p53null 39C tox
COc1ccc(-c2cc(C(F)(F)F)nc(SCCC(=O)Nc3ccccc3F)n2)cc1 | 0% | -5% | -4% | 1% | -13% | -19%
COc1ccc(NC(=O)Cn2c(SCc3ccc(F)cc3)nc3cccnc32)cc1OC | -9% | u | -13% | -18% | -61% | u
COC(=O)c1ccc(NC(=O)CC2Nc3cc(C)c(C)cc3NC2=O)cc1 (stereo unspecified) | 4.5µM* | -7% | 2% | -8% | -16% | 2%
COc1ccc(NC(=O)c2nnn(CC(=O)Nc3ccc(C)c(C)c3)c2N)cc1OC | -14% | 1% | -4% | -18% | 15% | 7%
COc1cc(N2CCN(C)CC2)ccc1Nc1nc(N)c(C(=O)c2c(Cl)cccc2Cl)s1 | 8% | x | x | x | x | x
CC(C)(C(=O)NCC(F)(F)C(F)(F)F)C(=O)N[C@@H]1C(=O)Nc2ccccc2-c2ccccc21 | -26% | x | x | x | x | x
COc1cc(C(=O)NC(c2ccc(Cl)cc2)c2cc(Cl)c3cccnc3c2O)cc(OC)c1OC (stereo unspecified) | u | u | 3.2µM* | 0% | u | -18%
Cc1cccc(N2CCN(C(=O)c3ccc4c(c3)N(Cc3ccccc3F)C(=O)c3ccccc3S4=O)CC2C)c1 (stereo unspecified) | i | -1% | 11% | -10% | 9µM* | 1%
N#CC(=C(N)Sc1ccccc1N)C(C#N)=C(N)Sc1ccccc1N | 1% | x | x | x | x | x
Cc1cccc(N/C=C/C(=O)c2cccs2)c1C | x | 14µM* | x | x | x | x
O=C(O)c1ccc(-c2cc3cccnc3c(-c3ccc4nonc4c3)n2)cc1 | 7% | x | x | x | x | x
Cc1ccc(CN2C(=O)C(O)(CC(=O)c3ccc(C)cc3)c3ccccc32)cc1 (stereo unspecified) | i | 9% | u | 9.3µM* | 7.6µM* | 20%
NC(=O)c1ccccc1N/C=C/C(=O)c1cccs1 | x | 13µM* | x | x | x | 11µM*
O=S(=O)(c1ccccc1)n1nc(-c2ccc(Cl)cc2)nc1NCc1ccccc1 | i | 19% | u | 15µM* | u | 8%
Cc1ccccc1Nc1c2c(nc3nncn13)CCC2 | 10% | -5% | 8% | -9% | -10% | -20%
C[C@]12CCC(=O)C=C1[C@@H]1CC1[C@H]1[C@H]3[C@@H]4C[C@H]4[C@@]4(CCC(=O)O4)[C@@]3(C)CC[C@H]12 (stereo partly specified) | -7% | x | x | x | x | x
O=C(/C=C/c1cn(CC(O)CN2CCCCCC2)c2ccccc12)c1ccc(Br)cc1 (stereo unspecified) | -5% | 0% | -9% | u | u | 16µM*
Cc1ccc(O)c(C(CC(=O)NCC2(c3ccccc3)CCCC2)c2ccccc2)c1 (stereo unspecified) | u | u | u | 18µM* | u | u
Cc1ccc(F)c(NC(=O)Nc2ccc(-c3cccc4[nH]nc(N)c34)cc2)c1 | 7% | x | x | x | x | x
Cc1cc(-c2ccc(S(=O)(=O)Nc3cccc(C)c3C)s2)on1 | i | -13% | u | u | 10µM* | u
CC1(C)C(=O)N(CC(=O)Nc2ccc(Br)cc2F)c2ccccc21 | 4% | -1% | -1% | -2% | -2% | 16%
COc1ccc2nc3sc(C(=O)Nc4cc(Cl)c(OC)cc4OC)cc3cc2c1 | 0% | -9% | 3% | 4% | -6% | 10µM*
Cc1ccc(C2c3c(-c4ccccc4O)n[nH]c3C(=O)N2CCc2ccccc2)cc1 (stereo unspecified) | u | 45% | -25% | 16µM* | u | u
CCOc1ccc2nc(N3CCN(C(=O)CS(=O)(=O)c4ccc(F)cc4)CC3)sc2c1 | -9% | 10µM* | u | -8% | u | u
C[C@H](c1ccc(F)cc1CCCC(=O)O)N(c1cc(F)ccc1F)S(=O)(=O)c1ccc(Cl)cc1 | -2% | x | x | x | x | x
SMILES | SKOV3 invasion | p53null 32C kill | S16 F2sN tox | pS6 MEF inh | PMP22 txn prim | p53null 39C tox
Cc1ccc(C)c(NC(=O)Cn2nnc(C(=O)NCc3ccco3)c2N)c1 | -1% | 21% | u | -20% | 10µM* | -4%
N#CC[C@H](C1CCCC1)n1cc(-c2ncnc3[nH]ccc23)cn1 | 37% | x | x | x | x | x
Clc1ccc(-c2cn3cc(Cc4ccccc4)sc3n2)cc1 | 5% | u | 23% | -4% | 10% | 16µM*
COc1ccccc1NC(=O)c1c(NCc2ccc(C)o2)sc2c1CCCCC2 | i | u | 5% | u | 14µM* | 20%
Cc1nc2c(C(=O)NCCc3ccc(Cl)cc3)c[nH]n2c(=O)c1Cc1ccccc1F | i | u | 18% | -7% | -32% | u
CCOc1ccc(N/C=C/C(=O)c2ccccc2)c([N+](=O)[O-])c1 | x | 6.3µM* | x | x | x | x
c1ccc2cc(OCc3nc4ccccc4[nH]3)ccc2c1 | x | 11µM* | x | x | x | 11µM*
COc1ccc(-c2cc3c(C)nc(N)nc3n(C3CCC(OCCO)CC3)c2=O)cn1 (stereo unspecified) | -17% | x | x | x | x | x
COc1ccc(/C=C/C(=O)Nc2ccc3nc4c(c(Nc5ccccc5OC)c3c2)CCCC4)cc1 | 1.3µM* | -9% | u | 2.3µM* | u | u
CCC(C)S(=O)(=O)c1oc(-c2ccc(F)cc2)nc1S(=O)(=O)c1ccc(F)cc1 (stereo unspecified) | 3.5µM* | 25µM* | 6.3µM* | 0.83µM* | 2.5µM* | -17%
COc1cccc(-c2nnc(Nc3nc4c(F)cccc4s3)o2)c1 | x | u | x | x | x | 2.5µM*
CCCCc1ccc(Nc2cc(C)nc(-n3nc(C)cc3C)n2)cc1 | i | 16% | u | 2% | 15µM* | 13µM*
CC(C)OCCCNc1sc(S(=O)(=O)c2ccccc2)nc1S(=O)(=O)c1ccc(Cl)cc1 | 6% | 0% | -13% | -13% | u | -10%
COC(=O)c1ccc(COc2ccccc2/C=C(\C#N)C(=O)NC(C)C)cc1 | x | 12% | x | x | x | 19%
O=S(=O)(c1ccccc1)n1nc(-c2ccccc2)nc1NCc1ccc(Cl)cc1 | i | 9% | 3% | 0% | -35% | -11%
